About 79,000 compounds went through this panel and 15% of them were active in at least one assay; those are over-represented in the sample as a whole. Calls of active or inactive are those of the source. Cut-off read from the data, not from the text of the source: active = growth inhibition above about 70%; inactive = the rest.
Tests used:
[1] = NCI Yeast Anticancer Drug Screen. Data for the rad52 strain (AID 147);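 note: 0% = growth of vehicle-treated control cultures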; conditions: S. cerevisiae rad52 mutant growth inhibition, hits give high values
Procedure, shortened: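 Here a repair-compromised yeast strain receives each compound; its growth is then quantified and normalised to vehicle-only controls.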

[2] = NCI Yeast Anticancer Drug Screen. Data for the wt1 strain (AID 149);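 note: 0% = growth of vehicle-treated wt1 cultures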; conditions: S. cerevisiae wt1 strain (SPY 50644) growth inhibition, hits give high values
Procedure, shortened: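 Each compound is tested on wt1 yeast and the loss of growth versus vehicle gives the inhibition value.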

[3] = NCI Yeast Anticancer Drug Screen. Data for the rad50EPP+ strain (AID 151);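 note: 0% = growth of vehicle-treated control cultures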; conditions: S. cerevisiae rad50 mutant strain, hits give high values
Procedure, shortened: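 Read-out is yeast growth inhibition relative to vehicle; cells used were the rad50EPP+ strain.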

[4] = NCI Yeast Anticancer Drug Screen. Data for the mgt1 strain (AID 153); conditions: S. cerevisiae mgt1 mutant growth inhibition, hits give high values
Procedure, shortened: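 Measured: inhibition of mgt1 yeast growth by compound, normalized to vehicle-treated cultures.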

[5] = NCI Yeast Anticancer Drug Screen. Data for the rad50 strain (AID 155);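 note: 0% = growth of vehicle-only cultures of the same strain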; conditions: S. cerevisiae rad50 strain growth inhibition, hits give high values
Procedure, shortened: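 Vehicle-treated cultures provide the reference for the growth inhibition reported for compound-exposed, repair-deficient yeast.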

[6] = NCI Yeast Anticancer Drug Screen. Data for the mec2-1 strain (AID 157); conditions: S. cerevisiae mec2-1 strain, hits give high values
Procedure, shortened: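 Using mec2-1 yeast: add compound, measure growth, express inhibition versus vehicle-treated cultures.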

[7] = NCI Yeast Anticancer Drug Screen. Data for the rad14 strain (AID 159);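 note: 0% = growth of vehicle-treated control cultures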; conditions: S. cerevisiae rad14 strain growth inhibition, hits give high values
Procedure, shortened: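 Inhibition of growth is reported for a repair-deficient yeast mutant following compound treatment, calculated relative to cultures that received vehicle.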

[8] = NCI Yeast Anticancer Drug Screen. Data for the sgs1 mgt1 strain (AID 161);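 note: 0% = growth of cultures given vehicle only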; conditions: S. cerevisiae sgs1 mgt1 strain, hits give high values
Procedure, shortened: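 Percent growth inhibition was derived by comparing compound-exposed mutant yeast with vehicle-exposed cultures. The strain carries alterations in DNA damage repair.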

[9] = NCI Yeast Anticancer Drug Screen. Data for the CLN2oe strain (AID 163);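 note: 0% = growth of vehicle-only control cultures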; conditions: S. cerevisiae CLN2oe strain, hits give high values
Procedure, shortened: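 Whole-cell yeast growth assay. A strain engineered for altered cell-cycle control received compound, and inhibition relative to vehicle-treated cultures was recorded.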

[10] = NCI Yeast Anticancer Drug Screen. Data for the cln2 rad14 strain (AID 165);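 note: 0% = growth equal to vehicle treated cultures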; conditions: S. cerevisiae cln2 rad14 strain, hits give high values
Procedure, shortened: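 Yeast strain cln2 rad14, bearing defects in cell cycle control and DNA repair, serves as the test system; values reflect growth inhibition compared with vehicle.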

[11] = NCI Yeast Anticancer Drug Screen. Data for the bub3 strain (AID 167); conditions: S. cerevisiae bub3 mutant strain, hits give high values
Procedure, shortened: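 Mutant yeast screening strain plus compound; vehicle-treated cultures serve as the 0% inhibition reference.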

[12] = NCI Yeast Anticancer Drug Screen. Data for the wt2 strain (AID 169); conditions: S. cerevisiae wt2 strain growth inhibition, hits give high values
Procedure, shortened: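 Treated yeast vs. vehicle-treated yeast: growth inhibition determined.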

[13] = NCI Yeast Anticancer Drug Screen. Data for the mlh1 strain (AID 171);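 note: 0% = growth of vehicle-treated control cultures of the same strain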; conditions: S. cerevisiae mlh1 strain growth inhibition, hits give high values
Procedure, shortened: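 A yeast strain with a defined genetic lesion serves as the test organism. Cultures receive compound or vehicle, and growth is measured.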

[14] = NCI Yeast Anticancer Drug Screen. Data for the sgs1 strain (AID 173);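 note: 0% = growth of vehicle-only control cultures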; conditions: S. cerevisiae sgs1 mutant, hits give high values
Procedure, shortened: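 A genetically defined yeast mutant is incubated with the test compound, and its growth is compared to that of the same strain given vehicle.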

[15] = NCI Yeast Anticancer Drug Screen. Data for the mlh1 rad18 strain (AID 175); conditions: S. cerevisiae mlh1 rad18 strain growth inhibition, hits give high values
Procedure, shortened: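 Steps: expose repair-defective yeast to compound; measure growth; express inhibition against vehicle-treated controls.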

[16] = NCI Yeast Anticancer Drug Screen. Data for the rad18 strain (AID 177); conditions: S. cerevisiae rad18 mutant growth inhibition, hits give high values
Procedure, shortened: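 Measured value is growth inhibition of a yeast strain bearing a DNA repair alteration, referenced to vehicle-treated cells.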

[17] = at 5.0 µM (retest, dose inferred, filed as 0.5)
[18] = at 50.0 µM (retest, dose inferred, filed as 5.0)

Measured: growth inhibition

CCCCCCSc1ncnc2[nH]ncc12
active: [5]; at 50.0 µM 79.4% | [6]; at 50.0 µM 76.5% | [8]; at 50.0 µM 72.1% | [11]; at 50.0 µM 93% | [15]; at 50.0 µM 80.8%
inactive: [1]; at 1.2 µM -2% | [1]; at 3.7 µM -1% | [1]; at 11.0 µM 0% | [1]; at 33.0 µM -1% | [1]; at 100.0 µM -1% | [2]; at 1.2 µM -1% | [2]; at 3.7 µM -2% | [2]; at 11.0 µM -3% | [2]; at 33.0 µM -63% | [2]; at 100.0 µM -5% | [3]; at 1.2 µM -2% | [3]; at 3.7 µM 2% | [3]; at 11.0 µM 10% | [3]; at 33.0 µM 22% | [3]; at 100.0 µM 12% | [4]; at 1.2 µM -2% | [4]; at 3.7 µM -1% | [4]; at 11.0 µM -2% | [4]; at 33.0 µM -3% | [4]; at 100.0 µM -4% | [5]; at 1.2 µM 2% | [5]; at 3.7 µM 4% | [5]; [17] -1% | [5]; at 11.0 µM 34% | [5]; at 33.0 µM 4% | [5]; [18] 5% | [5]; at 100.0 µM 5% | [6]; at 1.2 µM -3% | [6]; at 3.7 µM -2% | [6]; [17] 0% | [6]; at 11.0 µM 0% | [6]; at 33.0 µM 0% | [6]; [18] 6% | [6]; at 100.0 µM 0% | [7]; at 1.2 µM -2% | [7]; at 3.7 µM 1% | [7]; at 11.0 µM 1% | [7]; at 33.0 µM 5% | [7]; at 100.0 µM 5% | [8]; [17] -2% | [8]; [18] 0% | [9]; at 1.2 µM -7% | [9]; at 3.7 µM -8% | [9]; at 11.0 µM 3% | [9]; at 33.0 µM -4% | [9]; at 100.0 µM -4% | [10]; [17] -5% | [10]; [18] 6% | [10]; at 50.0 µM 18.9% | [11]; at 1.2 µM 4% | [11]; at 3.7 µM 7% | [11]; [17] 11% | [11]; at 11.0 µM 9% | [11]; at 33.0 µM 15% | [11]; [18] 54% | [11]; at 100.0 µM 6% | [12]; at 1.2 µM -3% | [12]; at 3.7 µM 6% | [12]; at 11.0 µM -3% | [12]; at 33.0 µM -3% | [12]; at 100.0 µM -3% | [13]; at 1.2 µM -1% | [13]; at 3.7 µM -1% | [13]; at 11.0 µM -2% | [13]; at 33.0 µM -2% | [13]; at 100.0 µM -3% | [14]; at 1.2 µM -3% | [14]; at 3.7 µM -3% | [14]; at 11.0 µM 0% | [14]; at 33.0 µM 1% | [14]; at 100.0 µM 3% | [15]; [17] -1% | [15]; [18] 4% | [16]; at 1.2 µM -2% | [16]; at 3.7 µM 1% | [16]; at 11.0 µM 6% | [16]; at 33.0 µM 1% | [16]; at 100.0 µM 3%

OCC(CO)C(c1cccc2ccccc12)c1cccc2ccccc12
active: [1]; at 11.0 µM 98% | [1]; at 33.0 µM 98% | [1]; at 100.0 µM 88% | [2]; at 11.0 µM 98% | [2]; at 33.0 µM 99% | [2]; at 100.0 µM 94% | [4]; at 11.0 µM 98% | [4]; at 33.0 µM 99% | [4]; at 100.0 µM 93% | [5]; at 11.0 µM 98% | [5]; at 33.0 µM 98% | [5]; [18] 99% | [5]; at 50.0 µM 99.3% | [5]; at 100.0 µM 88% | [6]; at 11.0 µM 98% | [6]; at 33.0 µM 99% | [6]; [18] 99% | [6]; at 50.0 µM 99.2% | [6]; at 100.0 µM 92% | [7]; at 11.0 µM 99% | [7]; at 33.0 µM 99% | [7]; at 100.0 µM 90% | [8]; [18] 100% | [8]; at 50.0 µM 99.2% | [9]; at 11.0 µM 99% | [9]; at 33.0 µM 99% | [9]; at 100.0 µM 88% | [10]; [18] 97% | [10]; at 50.0 µM 99.2% | [11]; at 11.0 µM 98% | [11]; at 33.0 µM 99% | [11]; [18] 99% | [11]; at 50.0 µM 99.3% | [11]; at 100.0 µM 89% | [12]; at 11.0 µM 98% | [12]; at 33.0 µM 99% | [12]; at 100.0 µM 90% | [13]; at 11.0 µM 99% | [13]; at 33.0 µM 99% | [13]; at 100.0 µM 92% | [14]; at 11.0 µM 98% | [14]; at 33.0 µM 99% | [14]; at 100.0 µM 93% | [15]; [18] 99% | [15]; at 50.0 µM 98.7% | [16]; at 11.0 µM 98% | [16]; at 33.0 µM 99% | [16]; at 100.0 µM 88%
inactive: [1]; at 1.2 µM 3% | [1]; at 3.7 µM 42% | [2]; at 1.2 µM -5% | [2]; at 3.7 µM 1% | [3]; at 1.2 µM 0% | [3]; at 3.7 µM 3% | [3]; at 11.0 µM 10% | [3]; at 33.0 µM 13% | [3]; at 100.0 µM -2% | [4]; at 1.2 µM -1% | [4]; at 3.7 µM 9% | [5]; at 1.2 µM 4% | [5]; at 3.7 µM 40% | [5]; [17] 19% | [6]; at 1.2 µM -1% | [6]; at 3.7 µM 21% | [6]; [17] 4% | [7]; at 1.2 µM 0% | [7]; at 3.7 µM 20% | [8]; [17] 6% | [9]; at 1.2 µM -2% | [9]; at 3.7 µM 28% | [10]; [17] 2% | [11]; at 1.2 µM -1% | [11]; at 3.7 µM 9% | [11]; [17] -1% | [12]; at 1.2 µM -4% | [12]; at 3.7 µM 3% | [13]; at 1.2 µM 0% | [13]; at 3.7 µM 11% | [14]; at 1.2 µM 1% | [14]; at 3.7 µM 15% | [15]; [17] 7% | [16]; at 1.2 µM 7% | [16]; at 3.7 µM 53%

CCCCNC1CCC2(SCCS2)c2[nH]c3ccccc3c21 (stereo unspecified)
active: [5]; at 50.0 µM 87.3%
inactive: [1]; at 1.2 µM 2% | [1]; at 3.7 µM 5% | [1]; at 11.0 µM 3% | [1]; at 33.0 µM 4% | [1]; at 100.0 µM 5% | [2]; at 1.2 µM 1% | [2]; at 3.7 µM 1% | [2]; at 11.0 µM 0% | [2]; at 33.0 µM 1% | [2]; at 100.0 µM 6% | [3]; at 1.2 µM -2% | [3]; at 3.7 µM -1% | [3]; at 11.0 µM -2% | [3]; at 33.0 µM -4% | [3]; at 100.0 µM 7% | [4]; at 1.2 µM 2% | [4]; at 3.7 µM -2% | [4]; at 11.0 µM 7% | [4]; at 33.0 µM -5% | [4]; at 100.0 µM 7% | [5]; at 1.2 µM 2% | [5]; at 3.7 µM 3% | [5]; [17] 9% | [5]; at 11.0 µM -7% | [5]; at 33.0 µM 3% | [5]; [18] 49% | [5]; at 100.0 µM 6% | [6]; at 1.2 µM 10% | [6]; at 3.7 µM -1%
